Experiment [1] deals with Calcium and integrin-binding protein 1 (Homo sapiens) (UniProt Q99828). Briefly: Primary qHTS for Identification of Calcium Integrin Binding Protein 1 (CIB1) Competitor (AID 1508620).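 Further: GST tagged CIB1 binding a fluorescein labelled alphaIIb integrin peptide tracer; top concentration of the series differs between compounds.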 In outline: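 CIB1-GST (1 uM final) and compound incubated 15 min at room temperature before adding FITC-alphaIIb peptide tracer (100 nM final). Competition for binding read by fluorescence polarization (ex 480, em 540) after another 15 min at room temperature.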
On the technique in general: qHTS replaces the single test concentration by a dilution series.

Experiment [2] can be described thus: Primary qHTS for inhibitors of nuclear receptor binding SET domain protein 2 (NSD2) in an isogenic RCH-ACV NSD2 p.E1099K mutant (9B) (AID 1645876). Further: nearly all actives have a fitted effect of over 70% in size. Further: potency means the concentration at half of the fitted maximal effect.

Molecules are shown by their SMILES. Where “and” joins values, the source holds several entries; their conditions need not be identical. Identical values can stand only once. Results filed as inconclusive are left out. Where a call stands in place of a potency, no number is given. A number with no mark means an inactive call. Calls of active or inactive are those of the source. The call rests on the fitted dose curve; in most records, active means well fitted inhibition curve with a large enough effect; inconclusive means small, poorly fitted or top-dose-only effect; inactive means flat fitted curve, though single readings scatter. Where a SMILES comes first, the peptide text is derived from it. [ ]: non-standard residue; d: D form. dPhe(4-Cl) = N[C@H](Cc1ccc(Cl)cc1)C(=O)O; d2Nal = N[C@H](Cc1ccc2ccccc2c1)C(=O)O; dCit = NC(=O)NCCC[C@@H](N)C(=O)O; d3Pal = N[C@H](Cc1cccnc1)C(=O)O

Calcium and integrin-binding protein 1 (Homo sapiens), sequence (Q99828 whole entry, looked up): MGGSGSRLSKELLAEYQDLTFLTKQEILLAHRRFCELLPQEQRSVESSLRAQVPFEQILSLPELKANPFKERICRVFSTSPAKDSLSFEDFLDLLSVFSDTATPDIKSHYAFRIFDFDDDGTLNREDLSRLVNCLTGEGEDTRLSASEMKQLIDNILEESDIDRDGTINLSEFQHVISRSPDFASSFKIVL

As to `C[C@H](NC(c1cccc2[nH]c(=O)c(=O)[nH]c12)P(=O)(O)O)c1ccc(Br)cc1` (some centres undefined), the Potency result in experiment [1] and in experiment [2] was “inactive” in each case.
For `C[C@@H]1C[C@@H]2O[C@H]2/C=C\C=C\C(=O)Cc2c(Cl)c(O)cc(O)c2C(=O)O1`, the Potency entry in experiment [1] was “inactive”. In addition, the Potency in experiment [2] was 1.01 µM (active).
Regarding `CC12CCC3c4ccc(O)cc4CCC3C1CC(OC1OC(C(=O)O)C(O)C(O)C1O)C2O` (centres undefined), the Potency result in experiment [1] and in experiment [2] was “inactive” throughout.
As to `C=C1C(O)C[C@@H]2C(C(=O)O)=CO[C@@H](O[C@@H]3O[C@H](CO)[C@@H](O)[C@H](O)[C@H]3OC(=O)c3ccc(O)cc3)[C@H]12` (some centres undefined), the Potency entry in experiment [1] and in experiment [2] was “inactive” each time.
`COC(=O)CC(O)CC(O)/C=C/c1c(C)ccc2c1C(O)CC(C)C2` (centres undefined): the Potency entry in experiment [1] and in experiment [2] was “inactive” in each case.
With `NCCCNc1ccc(Nc2nccc(Nc3cc(C4CC4)[nH]n3)n2)cc1`, the Potency entry in experiment [1] was “inactive”. Besides, the Potency in experiment [2] is 0.578 µM (active).
With `CC(C)=CCC[C@](C)(O)[C@H]1CC[C@]2(C)[C@@H]1[C@H](O)CC1[C@@]3(C)CC[C@H](O)C(C)(C)[C@@H]3[C@@H](O[C@@H]3O[C@H](CO)[C@@H](O)[C@H](O)[C@H]3O[C@@H]3O[C@H](CO)[C@@H](O)[C@H](O)[C@H]3O)C[C@]12C` (some centres undefined), the Potency entry in experiment [1] and in experiment [2] was “inactive” each time.
In the case of `COC(=O)C1=CO[C@@H](O[C@@H]2O[C@H](CO)[C@@H](O)[C@H](O)[C@H]2O)[C@H]2[C@@H]1C=C[C@@]21C=C([C@H](C)O)C(=O)O1`, the Potency entry in experiment [1] and in experiment [2] was “inactive” in each case.
Turning to `CC(C)c1c2cc(-c3ccnc(NC4CCC(NC5CCOCC5)CC4)n3)ccc2nn1C` (centres undefined), in experiment [1], the Potency entry was “inactive”. The Potency in experiment [2] is 163 nM (active) and 148 nM (active).
Consider `CCC1=CC2CN(C1)Cc1c([nH]c3ccccc13)[C@@](C(=O)OC)(c1cc3c(cc1OC)N(C)[C@H]1[C@@](O)(C(=O)OC)[C@H](OC(C)=O)[C@]4(CC)C=CCN5CC[C@]31[C@@H]54)C2` (some centres undefined), for which, in experiment [1], the Potency entry is “inactive”. The Potency in experiment [2] is 0.0796 µM (active).
On the same counts, the results for `COc1cc2c(cc1O)[C@H](c1ccc(O[C@@H]3O[C@H](CO)[C@@H](O)[C@H](O)[C@H]3O)c(OC)c1)[C@@H](CO)[C@](O)(CO)C2` are “inactive” and “inactive”.
Turning to `C=C1C(=O)O[C@@H]2[C@H]1CCC(C)=C1CCC(=O)O[C@]12C`, the Potency entry in experiment [1] was “inactive”. In addition, the Potency in experiment [2] was 9.16 µM (active).
With `C[C@@H]1O[C@@H](O[C@H]2[C@H](O[C@H]3[C@H](O)[C@@H](C(=O)O)O[C@@H](O[C@H]4CC[C@@]5(C)C(CC[C@]6(C)C5CC[C@]57OC[C@@]8(CCC(C)(C)CC85)[C@H](O)C[C@]76C)C4(C)C)[C@@H]3O[C@@H]3O[C@H](CO)[C@@H](O[C@@H]4OC[C@@H](O)[C@H](O)[C@H]4O)[C@H](O)[C@H]3O)O[C@H](CO)[C@H](O)[C@@H]2O)[C@H](O)[C@H](O)[C@H]1O` (some centres undefined), the activity change, negative = inhibition in experiment [1] was 2.06% [at 12.4 µM]. In addition, the activity change, negative = viability loss in experiment [2] was 0.445% [at 9.23 µM].
Turning to `C=C(C)C(=O)O[C@H]1CC2=CC(C/C(C)=C\[C@H]3OC(=O)C(=C)[C@H]13)OC2=O` (some centres undefined), in experiment [1], the Potency result is “inactive”. Further, the Potency in experiment [2] was 5.05 µM (active).
`C=CC1(C)C=C2C(=O)OC(=O)C3=C(CCCC3(C)C)C2(O)CC1` (centres undefined): the Potency result in experiment [1] and in experiment [2] was “inactive” throughout.
For `CC(=O)O[C@@H]1[C@@H](O)[C@H](O[C@H]2CC[C@]34C[C@]35CC[C@]3(C)[C@@H]([C@@]6(C)CC[C@@H](C(C)(C)O)O6)[C@@H](O)C[C@@]3(C)[C@@H]5C[C@H](O[C@@H]3O[C@H](CO)[C@@H](O)[C@H](O)[C@H]3O)[C@H]4C2(C)C)OC[C@H]1O`, the Potency entry in experiment [1] and in experiment [2] was “inactive” each time.
In the case of `C[C@@H]1O[C@@H](O[C@H]2[C@@H]3C=CO[C@@H](O[C@@H]4O[C@H](CO)[C@@H](O)[C@H](O)[C@H]4O)[C@@H]3[C@@]3(CO)O[C@@H]23)[C@H](OC(=O)/C=C/c2ccc(O)c(O)c2)[C@H](O)[C@H]1O`, the Potency result in experiment [1] and in experiment [2] was “inactive” each time.
On to `CCC1C(=O)OC23C=C[C@@H]4C(C(=O)O)=CO[C@H](O[C@@H]12)[C@@H]43` (some centres undefined), for which, in experiment [1], the Potency result was “inactive”. Further, in experiment [2], the Potency is 25.8 µM (active).
On to `CC(C)O[C@@H]1O[C@H](CO)[C@@H](O)[C@H](O)[C@H]1O`, for which the Potency result in experiment [1] and in experiment [2] was “inactive” each time.
Consider `CC(=O)N[C@H](Cc1ccc2ccccc2c1)C(=O)N[C@H](Cc1ccc(Cl)cc1)C(=O)N[C@H](Cc1cccnc1)C(=O)N[C@@H](CO)C(=O)N[C@@H](Cc1ccc(O)cc1)C(=O)N[C@H](CCCNC(N)=O)C(=O)N[C@@H](CC(C)C)C(=O)N[C@@H](CCCN=C(N)N)C(=O)N1CCC[C@H]1C(=O)N[C@H](C)C(N)=O` (Ac-[d2Nal][dPhe(4-Cl)][d3Pal]SY[dCit]LRP[dA]-NH2), for which the Potency entry in experiment [1] and in experiment [2] was “inactive” in each case.
With `C/C(=C\CCC(C)CCO)C(=O)O[C@@H]1[C@@H](O)[C@H](OC2OC=C(C(=O)O)C3CCC(C)(O)C23)O[C@H](CO)[C@H]1O` (some centres undefined), the Potency entry in experiment [1] and in experiment [2] was “inactive” each time.
With `C[C@@H]1O[C@@H](O[C@H]2[C@H](O)[C@@H](C(=O)O)O[C@@H](O[C@H]3CC[C@@]4(C)C(CC[C@]5(C)C4CC=C4C6CC(C)(C)CC[C@]6(C(=O)O)CC[C@]45C)C3(C)C)[C@@H]2O[C@@H]2OC[C@@H](O)[C@H](O)[C@H]2O)[C@H](O)[C@H](O)[C@H]1O` (some centres undefined), in experiment [1], the Potency result is “inactive”. In addition, in experiment [2], the outcome is “inactive [at 9.23 µM]”.

Source of the values: PubChem BioAssay (NCATS).
